From PubChem BioAssay (NCATS)
Where “and” joins values, the source holds several entries; their conditions need not be identical. Identical values can stand only once. Results filed as inconclusive are left out. A call without a number means that no potency is given here. More than one record can exist for a structure, and the calls need not agree. Calls of active or inactive are those of the source. Unless noted, the call rests on the fitted dose curve; in most records, active means well fitted curve in the direction sought with a large enough effect; inconclusive means small, poorly fitted or top-dose-only effect, or another doubt; inactive means no such curve, though single readings can be large; an effect the other way counts as inactive or inconclusive. Peptide text beside a SMILES is read from it.

What was measured:
[1] = Cellular Toxicity (caspase-3) N2a (AID 665); details: N2a cells, luminescence, normalized: DMSO 0%, 10 µM staurosporine 100%; series mostly up to 92.2 µM;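 further: compound exposure lasted 16 h at 37 °C before readout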
Method in brief: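 Mouse N2a neuroblastoma cells (1500/well) were treated with compounds for 16 h at 37 °C, then caspase-3/7 activity was read by Caspase-Glo luminescence after 1 h at room temperature. Data were normalized to DMSO and 10 uM staurosporine; AC50 from Hill fits.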

[2] = Cellular Toxicity (caspase-3) NIH 3T3 (AID 666); details: NIH 3T3 caspase-3 activation, apoptosis/toxicity, 0% DMSO, 100% is 100 µM tamoxifen; series mostly up to 92.2 µM;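 further: caspase signal read after 16 h compound exposure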
Method in brief: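 Mouse NIH 3T3 fibroblasts (1000 cells/well) were treated with compound for 16 hr at 37°C in complete medium; caspase-3/7 activity was read by Caspase-Glo luminescence. Normalized to DMSO and 100 uM tamoxifen; AC50 from Hill fits.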

[3] = Cellular Toxicity (caspase-3) Renal Proximal Tubule (AID 667); details: renal proximal tubule cells, primary cells freshly taken from rat, solvent-only wells 0%, staurosporine 100%; series mostly up to 91.7 µM;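 further: cells exposed to compound for 16 hours at 37 °C before detection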
Method in brief: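 Primary rat proximal tubule cells, 1000/well, 5 h plating at 37 °C, then compound 16 h at 37 °C. Caspase-Glo 3/7 reagent, 1 h RT, luminescence. Normalized to DMSO (basal) and 10 uM staurosporine (100%); Hill-fit AC50.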

[4] = biological target: Cytochrome P450 3A4 (Homo sapiens) (UniProt P08684); test: qHTS Assay for Inhibitors and Substrates of Cytochrome P450 3A4 (AID 884); details: recombinant CYP3A4, Luciferin-PPXE luminescence; series mostly up to 57.1 µM; further: nearly all actives have a fitted effect of over 50% in size; further: potency means the concentration at half of the fitted maximal effect
Method in brief: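 20 nM human CYP3A4 with 25 uM Luciferin-PPXE (at KM) in 200 mM KPO4, preincubated 10 min with compound; NADPH regeneration started a 60 min RT reaction. Luciferin detected by luminescence, normalized to 57 uM ketoconazole as full inhibition.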

[5] = biological target: Guanine nucleotide-binding protein G(i) subunit alpha-1 (Homo sapiens) (UniProt P63096); test: qHTS Assay for Inhibitors of RGS12 GoLoco Motif Activity (Green Fluorophore) (AID 879); details: Galphai1/FITC-RGS12 GoLoco peptide, fluorescence polarization; series mostly up to 57.1 µM;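 further: negative values mean loss of peptide binding seen as reduced polarization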
Method in brief: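 Fluorescence polarization assay: 50 nM Gαi1 with 10 nM FITC-labeled RGS12 GoLoco peptide in 10 mM Tris pH 7.5, 150 mM NaCl, 0.1 mM GDP, 0.05% NP40, 10 min at room temperature with compound.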

[6] = biological target: Cytochrome P450 2C9 (Homo sapiens) (UniProt P11712); test: qHTS Assay for Inhibitors and Substrates of Cytochrome P450 2C9 (AID 883); details: recombinant CYP2C9, luciferin-H luminescence, 60 min; series mostly up to 57.1 µM; further: nearly all actives have a fitted effect of over 60% in size; further: potency means the concentration at half of the fitted maximal effect
Method in brief: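 Inhibition of CYP2C9 is scored as loss of luminescence, with 57uM sulphaphenazole defining 100% inhibition. Substrate Luciferin-H is used at 100uM, equal to its KM; enzyme at 10nM in 25mM KPO4, 60 min at 37C with NADPH regeneration.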

[7] = qHTS Assay for Identification of Small Molecule Antagonists for NFkB Signaling Pathway (AID 895; active means well fitted inhibition curve with a large enough effect in the signal ratio, with a control signal flat, not every such curve was filed as active; the % refers to the signal ratio; further: potency means the concentration at half of the fitted maximal effect); details: NFkB beta-lactamase reporter cells, FRET ratio 460/530, stimulated with 10 pM TNF alpha; series mostly up to 38.3 µM
Method in brief: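 Beta-lactamase reporter read-out (460 and 530 nm emission ratio, 405 nm excitation, 2 hrs substrate loading RT) after 5 hr stimulation with 10 pM TNF alpha in compound-treated NFkB-bla ME-180 cells in low-serum medium.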

[8] = Confirmation and Secondary Assay for Modulators of Hemoglobin Beta Chain Splicing at IVS2 654 locus (AID 910); details: HeLa EGFP-654 splicing reporter, GFP fluorescence, 48 h; series mostly up to 46.1 µM;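 further: HeLa cells stably carrying EGFP split by mutant beta-globin IVS2-654 intron; per-well total GFP intensity by laser scanning cytometry after 2-day treatment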
Method in brief: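 Readout: per-well total peak green fluorescence (488 nm ex, 500–520 nm em) from objects 5–250 µm, reflecting correct splicing of an EGFP-654 reporter. Compounds were applied for 2 days at 37 °C to overnight-plated HeLa EGFP-654 cells; controls were DMSO and 500 nM IVS2-654 PNA.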

[9] = biological target: Cytochrome P450 2D6 (Homo sapiens) (UniProt P10635); test: qHTS Assay for Inhibitors and Substrates of Cytochrome P450 2D6 (AID 891); details: recombinant CYP2D6, luciferin-ME EGE luminescence; series mostly up to 57.1 µM; further: nearly all actives have a fitted effect of over 60% in size; further: potency means the concentration at half of the fitted maximal effect
Method in brief: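 Human CYP2D6 (5 nM) with 30 uM Luciferin-ME EGE (at Km) in 100 mM KPO4, compound preincubated 10 min, then NADPH regeneration system for 60 min at room temperature. Luciferin read by luminescence; normalized to 1.43 uM quinidine.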

[10] = biological target: Cytochrome P450 2C19 (Homo sapiens) (UniProt P33261); test: qHTS Assay for Inhibitors and Substrates of Cytochrome P450 2C19 (AID 899); details: recombinant CYP2C19, luciferin-H EGE luminescence; series mostly up to 57.1 µM; further: nearly all actives have a fitted effect of over 60% in size; further: potency means the concentration at half of the fitted maximal effect
Method in brief: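 5nM enzyme + 10uM Luciferin-H EGE (=KM), 50mM KPO4; cpd pin-transferred, 10 min 37C; NADPH regen, 60 min 37C; stopped w/ luciferin detection reagent, 20 min; luminescence. Normalized to 57uM ketoconazole (AC100).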

Sequence of Cytochrome P450 3A4 (Homo sapiens) (P08684 whole entry, looked up): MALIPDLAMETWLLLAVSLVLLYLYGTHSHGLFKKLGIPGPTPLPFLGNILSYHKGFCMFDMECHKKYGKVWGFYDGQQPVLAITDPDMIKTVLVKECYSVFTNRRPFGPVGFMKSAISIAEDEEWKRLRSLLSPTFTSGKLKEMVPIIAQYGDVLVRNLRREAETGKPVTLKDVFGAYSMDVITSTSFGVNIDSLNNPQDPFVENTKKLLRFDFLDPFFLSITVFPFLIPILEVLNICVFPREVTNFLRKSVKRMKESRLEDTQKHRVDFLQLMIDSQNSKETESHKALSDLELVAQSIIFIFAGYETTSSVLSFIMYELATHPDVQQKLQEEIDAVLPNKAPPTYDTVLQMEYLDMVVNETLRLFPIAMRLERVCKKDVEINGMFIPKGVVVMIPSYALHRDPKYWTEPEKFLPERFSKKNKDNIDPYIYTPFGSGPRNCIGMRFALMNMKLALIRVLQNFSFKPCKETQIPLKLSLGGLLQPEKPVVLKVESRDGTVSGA
Sequence of Cytochrome P450 2D6 (Homo sapiens) (P10635 whole entry, looked up): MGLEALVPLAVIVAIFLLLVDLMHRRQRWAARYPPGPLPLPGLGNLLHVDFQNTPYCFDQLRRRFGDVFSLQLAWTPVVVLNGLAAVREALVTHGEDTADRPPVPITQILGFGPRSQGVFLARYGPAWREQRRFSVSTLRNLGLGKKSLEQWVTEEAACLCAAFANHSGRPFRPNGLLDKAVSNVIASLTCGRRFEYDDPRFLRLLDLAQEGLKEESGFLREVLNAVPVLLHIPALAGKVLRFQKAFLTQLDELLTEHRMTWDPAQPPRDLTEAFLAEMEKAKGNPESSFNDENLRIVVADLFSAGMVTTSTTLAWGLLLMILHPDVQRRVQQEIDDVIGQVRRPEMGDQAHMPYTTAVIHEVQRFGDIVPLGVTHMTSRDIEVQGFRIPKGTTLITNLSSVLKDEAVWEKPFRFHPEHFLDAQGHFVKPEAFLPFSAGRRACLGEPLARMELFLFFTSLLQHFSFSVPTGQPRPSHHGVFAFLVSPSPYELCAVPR
Sequence of Cytochrome P450 2C9 (Homo sapiens) (P11712 whole entry, looked up): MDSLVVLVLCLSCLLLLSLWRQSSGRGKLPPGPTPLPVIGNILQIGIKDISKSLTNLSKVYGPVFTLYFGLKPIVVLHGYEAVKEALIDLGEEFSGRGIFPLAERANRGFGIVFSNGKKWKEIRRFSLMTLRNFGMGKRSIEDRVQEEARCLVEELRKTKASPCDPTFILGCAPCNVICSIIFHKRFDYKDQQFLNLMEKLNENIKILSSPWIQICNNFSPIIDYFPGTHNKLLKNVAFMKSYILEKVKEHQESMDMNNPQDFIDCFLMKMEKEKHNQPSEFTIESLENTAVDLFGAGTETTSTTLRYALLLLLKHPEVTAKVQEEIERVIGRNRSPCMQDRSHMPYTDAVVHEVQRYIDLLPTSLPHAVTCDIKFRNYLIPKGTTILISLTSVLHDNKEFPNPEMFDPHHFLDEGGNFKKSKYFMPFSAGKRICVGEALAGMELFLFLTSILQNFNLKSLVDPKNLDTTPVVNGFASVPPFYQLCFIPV
Sequence of Guanine nucleotide-binding protein G(i) subunit alpha-1 (Homo sapiens) (P63096 whole entry, looked up): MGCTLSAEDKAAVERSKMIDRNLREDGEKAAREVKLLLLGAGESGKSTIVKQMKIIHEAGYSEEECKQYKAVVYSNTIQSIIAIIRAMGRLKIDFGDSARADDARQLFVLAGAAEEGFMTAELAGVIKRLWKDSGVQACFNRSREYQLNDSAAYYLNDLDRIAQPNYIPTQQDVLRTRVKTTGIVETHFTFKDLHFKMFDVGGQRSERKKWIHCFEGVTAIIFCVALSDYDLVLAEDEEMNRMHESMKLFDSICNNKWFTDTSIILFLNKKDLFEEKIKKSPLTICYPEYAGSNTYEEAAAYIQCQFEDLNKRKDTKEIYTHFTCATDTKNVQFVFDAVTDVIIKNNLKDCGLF
Sequence of Cytochrome P450 2C19 (Homo sapiens) (P33261 whole entry, looked up): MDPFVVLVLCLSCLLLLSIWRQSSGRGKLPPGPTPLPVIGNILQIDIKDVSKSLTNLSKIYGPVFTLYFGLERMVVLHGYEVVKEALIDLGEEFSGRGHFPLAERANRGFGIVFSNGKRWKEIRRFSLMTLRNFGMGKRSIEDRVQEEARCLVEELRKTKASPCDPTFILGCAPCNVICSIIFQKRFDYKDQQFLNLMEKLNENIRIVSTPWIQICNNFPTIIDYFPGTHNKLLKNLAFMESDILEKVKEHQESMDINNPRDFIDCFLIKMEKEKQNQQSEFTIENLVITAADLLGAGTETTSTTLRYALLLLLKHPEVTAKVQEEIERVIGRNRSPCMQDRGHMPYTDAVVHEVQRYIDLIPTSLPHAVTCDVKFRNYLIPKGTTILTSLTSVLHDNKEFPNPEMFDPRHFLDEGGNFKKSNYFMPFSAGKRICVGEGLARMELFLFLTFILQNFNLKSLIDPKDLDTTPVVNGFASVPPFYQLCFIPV

With `CCCCC(CC)COC(=O)C(C#N)=C(c1ccccc1)c1ccccc1` (stereo unspecified) the outcome [1] was “inactive”, the outcome [2] was “inactive” and the outcome [3] was “inactive”. The Potency [4] was “inactive”.

For `CCN(CC)C(=S)SSC(=S)N(CC)CC`, the outcome [5] was “inactive”, the Potency [6] was 2.51 µM (active) and 398 nM (active) and the Potency [7] was 7.08 µM (active). The Potency [8] was “inactive”.

With `CC1(C)C(=O)N(CCN2CCC(C(=O)c3ccc(F)cc3)CC2)c2ccccc21` the outcome [5] was “inactive”, the Potency [6] was “inactive” and the Potency [9] was 1.26 µM (active).

For `O=C(CCc1ccc(O)cc1)c1c(O)cc(O)cc1O`, the outcome [5] was “inactive”, the Potency [6] was 2.51 µM (active) and the Potency [4] was 2 µM (active) and 15.8 µM (active). For the same compound, the Potency [10] was 3.98 µM (active) and the Potency [8] was “inactive”.

In the case of `C[C@H](Cc1ccc(O)c(O)c1)[C@@H](C)Cc1ccc(O)c(O)c1`, the outcome [5] is reported as “inactive”, the Potency [6] is reported as 1.58 µM (active) and the Potency [4] is reported as “inactive”. The Potency [9] was 25.1 µM (active), the Potency [7] was 7.94 µM (active) and the Potency [10] was 6.31 µM (active).

In the case of `NS(=O)(=O)c1cc(C(=O)O)c(NCc2ccco2)cc1Cl`, the outcome [1] is reported as “inactive”, the outcome [2] is reported as “inactive” and the outcome [3] is reported as “inactive”. The Potency [8] was “inactive”.

In the case of `COC(=O)[C@H](Cc1ccccc1)NC(=O)[C@@H](N)CC(=O)O` (H-Asp-Phe-OMe), the outcome [1] is reported as “inactive”, the outcome [2] is reported as “inactive” and the outcome [3] is reported as “inactive”. The Potency [4] was “inactive”.

In the case of `Oc1ccc(-c2nc(-c3ccc(F)cc3)c(-c3ccncc3)[nH]2)cc1`, the outcome [5] is reported as “inactive”, the Potency [6] is reported as 7.94 µM (active) and the Potency [9] is reported as 12.6 µM (active) and 5.01 µM (active). For the same compound, the Potency [10] was 0.794 µM (active).

For `CC(=O)Nc1ccc(O)cc1`, the outcome [1] was “inactive”, the outcome [2] was “inactive” and the outcome [3] was “inactive”. For the same compound, the outcome [6] was “inactive”, the outcome [9] was “inactive” and the outcome [10] was “inactive”.

With `O=c1cc(N2CCOCC2)oc2c(-c3ccccc3)cccc12` the outcome [5] was “inactive”.

With `CCc1nc(N)nc(N)c1-c1ccc(Cl)cc1` the outcome [1] was “inactive”, the outcome [2] was “inactive” and the outcome [3] was “inactive”. For the same compound, the outcome [6] was “inactive”, the outcome [10] was “inactive” and the Potency [8] was “inactive”.

With `NCCCCNCCCN` the outcome [5] was “inactive”, the Potency [4] was “inactive” and the Potency [7] was “inactive”. The Potency [8] was “inactive”.

In the case of `Cc1cc(O)c2c(c1)C(=O)c1cc(O)cc(O)c1C2=O`, the outcome [1] is reported as “inactive”, the outcome [3] is reported as “inactive” and the outcome [5] is reported as “inactive”. For the same compound, the Potency [6] was 3.98 µM (active) and the Potency [9] was 31.6 µM (active).

In the case of `CN(C)c1ccc2nc3ccc(=[N+](C)C)cc-3sc2c1`, the outcome [1] is reported as “inactive”, the outcome [2] is reported as “inactive” and the outcome [3] is reported as “inactive”.

With `O=C1NC(=O)C(c2ccccc2[N+](=O)[O-])=C1Nc1ccc(O)c(Cl)c1` the outcome [5] was “inactive” and the Potency [9] was “inactive”.

With `O=c1c(O)c(-c2ccc(O)cc2O)oc2cc(O)cc(O)c12` the outcome [5] was “inactive”, the Potency [6] was 10 µM (active) and the Potency [9] was “inactive”. The Potency [10] was “inactive” and the Potency [8] was “inactive”.

With `Cc1cccc(C#Cc2ccccc2)n1` the outcome [5] was “inactive”, the Potency [6] was “inactive and 10 µM (active)” and the Potency [10] was “inactive and 7.94 µM (active)”.

In the case of `COc1ccccc1N1CCN(CCN(C(=O)C2CCCCC2)c2ccccn2)CC1`, the outcome [5] is reported as “inactive”, the Potency [4] is reported as 3.98 µM (active) and the Potency [7] is reported as “inactive”.

In the case of `c1ccc2[nH]c(-c3cscn3)nc2c1`, the outcome [1] is reported as “inactive”, the outcome [3] is reported as “inactive” and the Potency [8] is reported as “inactive”.

In the case of `CCCc1cc(=O)[nH]c(=S)[nH]1`, the outcome [1] is reported as “inactive”, the outcome [2] is reported as “inactive” and the outcome [3] is reported as “inactive”. The Potency [4] was “inactive”, the Potency [10] was “inactive” and the Potency [8] was “inactive”.

With `O=c1c(O)c(-c2cc(O)c(O)c(O)c2)oc2cc(O)cc(O)c12` the outcome [5] was “inactive” and the Potency [9] was “inactive”.

With `Nc1ccc(S(N)(=O)=O)cc1` the outcome [1] was “inactive”, the outcome [2] was “inactive” and the outcome [3] was “inactive”. The Potency [8] was “inactive”.

In the case of `CS(=O)(=O)OCCCCOS(C)(=O)=O`, the outcome [1] is reported as “inactive”, the outcome [2] is reported as “inactive” and the outcome [3] is reported as “inactive”. For the same compound, the Potency [4] was “inactive” and the Potency [8] was “inactive”.

In the case of `Cc1nc2n(c(=O)c1CCN1CCC(c3noc4cc(F)ccc34)CC1)CCCC2`, the outcome [5] is reported as “inactive”, the outcome [6] is reported as “inactive” and the Potency [9] is reported as 7.94 µM (active). The Potency [7] was “inactive” and the outcome [10] was “inactive”.

For `Cc1ccc(C)c(OCCCC(C)(C)C(=O)O)c1`, the outcome [1] was “inactive”, the outcome [2] was “inactive” and the outcome [3] was “inactive”. The Potency [6] was 6.31 µM (active), the Potency [4] was “inactive” and the Potency [8] was “inactive”.

With `CC(C)c1ccc2c(c1)c(SC(C)(C)C)c(CC(C)(C)C(=O)O)n2Cc1ccc(Cl)cc1` the outcome [5] was “inactive”.

In the case of `Nc1nc(OCc2ccccc2)c2[nH]cnc2n1`, the outcome [5] is reported as “inactive”.

For `NC(=NCc1ccccc1)NC(=O)c1nc(Cl)c(N)nc1N`, the outcome [5] was “inactive”, the Potency [4] was “inactive” and the Potency [9] was 5.01 µM (active). The Potency [8] was “inactive”.

In the case of `COc1c2occc2cc2ccc(=O)oc12`, the outcome [1] is reported as “inactive”, the outcome [2] is reported as “inactive” and the outcome [3] is reported as “inactive”. The Potency [8] was “inactive”.

With `CNC[C@H](O)c1ccc(O)c(O)c1` the outcome [5] was “inactive”.

With `Cc1ccc(S(=O)(=O)NC(=O)NN2CC3CCCC3C2)cc1` (stereo unspecified) the Potency [4] was “inactive” and the Potency [8] was “inactive”.

With `COc1ccc2cc([C@H](C)C(=O)O)ccc2c1` the outcome [5] was “inactive” and the Potency [7] was “inactive”.

For `CN1C(C(=O)Nc2ccccn2)=C(O)c2sccc2S1(=O)=O`, the Potency [4] was “inactive” and the Potency [8] was “inactive”.

With `CC1(C)NC(=O)N(c2ccc([N+](=O)[O-])c(C(F)(F)F)c2)C1=O` the outcome [5] was “inactive”, the Potency [9] was “inactive” and the Potency [10] was 7.94 µM (active) and 126 nM (active) and 251 nM (active). The Potency [8] was “inactive”.
